Test results published in ChEMBL document CHEMBL3988442, “University of Dundee, Small-Polar-MMV Screening Library” (2021).
For some assays here: Measured potencies and affinities stand elsewhere.

How the values were obtained:
Design in all cases: scale not given: direction of the effect not stated beside the values
[1] = target: Protein translocase subunit SecA (Escherichia coli (strain K12)) (UniProt P10408); assay: Assay to Identify E. coli SecA ATPase Inhibitors; assay type: functional; details: 30 µM
Chain of Protein translocase subunit SecA (Escherichia coli (strain K12)) (P10408 whole entry): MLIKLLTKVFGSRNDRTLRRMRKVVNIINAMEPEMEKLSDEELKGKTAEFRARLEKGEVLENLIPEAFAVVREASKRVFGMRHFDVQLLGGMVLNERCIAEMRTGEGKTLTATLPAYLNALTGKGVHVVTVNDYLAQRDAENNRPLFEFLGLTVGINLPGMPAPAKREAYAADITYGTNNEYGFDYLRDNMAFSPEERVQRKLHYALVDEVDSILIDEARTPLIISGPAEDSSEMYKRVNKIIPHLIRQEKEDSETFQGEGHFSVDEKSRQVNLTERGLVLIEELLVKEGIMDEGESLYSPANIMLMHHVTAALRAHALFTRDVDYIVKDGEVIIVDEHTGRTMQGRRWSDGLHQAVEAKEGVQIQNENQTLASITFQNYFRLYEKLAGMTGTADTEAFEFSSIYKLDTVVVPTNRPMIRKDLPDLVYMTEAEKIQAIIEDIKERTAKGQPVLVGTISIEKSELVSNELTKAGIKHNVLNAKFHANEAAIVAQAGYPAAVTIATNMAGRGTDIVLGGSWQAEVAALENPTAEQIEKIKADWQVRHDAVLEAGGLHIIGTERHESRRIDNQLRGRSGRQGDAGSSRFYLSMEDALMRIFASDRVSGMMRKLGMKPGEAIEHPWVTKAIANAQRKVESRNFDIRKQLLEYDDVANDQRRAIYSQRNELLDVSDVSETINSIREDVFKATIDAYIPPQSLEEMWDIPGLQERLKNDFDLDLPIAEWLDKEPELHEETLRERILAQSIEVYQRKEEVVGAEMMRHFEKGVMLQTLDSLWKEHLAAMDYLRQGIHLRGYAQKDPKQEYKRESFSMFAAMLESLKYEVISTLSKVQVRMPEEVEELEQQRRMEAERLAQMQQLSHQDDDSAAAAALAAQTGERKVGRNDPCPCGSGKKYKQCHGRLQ

[2] = target: T1, Ubiquitin-activating enzyme e1, putative (Leishmania donovani (strain BPK282A1)) (UniProt E9BSI1); assay: Leishmania donovani Ubiquitin Activating Enzyme (LdE1); assay type: functional; details: 30 µM
T1 sequence (whole entry): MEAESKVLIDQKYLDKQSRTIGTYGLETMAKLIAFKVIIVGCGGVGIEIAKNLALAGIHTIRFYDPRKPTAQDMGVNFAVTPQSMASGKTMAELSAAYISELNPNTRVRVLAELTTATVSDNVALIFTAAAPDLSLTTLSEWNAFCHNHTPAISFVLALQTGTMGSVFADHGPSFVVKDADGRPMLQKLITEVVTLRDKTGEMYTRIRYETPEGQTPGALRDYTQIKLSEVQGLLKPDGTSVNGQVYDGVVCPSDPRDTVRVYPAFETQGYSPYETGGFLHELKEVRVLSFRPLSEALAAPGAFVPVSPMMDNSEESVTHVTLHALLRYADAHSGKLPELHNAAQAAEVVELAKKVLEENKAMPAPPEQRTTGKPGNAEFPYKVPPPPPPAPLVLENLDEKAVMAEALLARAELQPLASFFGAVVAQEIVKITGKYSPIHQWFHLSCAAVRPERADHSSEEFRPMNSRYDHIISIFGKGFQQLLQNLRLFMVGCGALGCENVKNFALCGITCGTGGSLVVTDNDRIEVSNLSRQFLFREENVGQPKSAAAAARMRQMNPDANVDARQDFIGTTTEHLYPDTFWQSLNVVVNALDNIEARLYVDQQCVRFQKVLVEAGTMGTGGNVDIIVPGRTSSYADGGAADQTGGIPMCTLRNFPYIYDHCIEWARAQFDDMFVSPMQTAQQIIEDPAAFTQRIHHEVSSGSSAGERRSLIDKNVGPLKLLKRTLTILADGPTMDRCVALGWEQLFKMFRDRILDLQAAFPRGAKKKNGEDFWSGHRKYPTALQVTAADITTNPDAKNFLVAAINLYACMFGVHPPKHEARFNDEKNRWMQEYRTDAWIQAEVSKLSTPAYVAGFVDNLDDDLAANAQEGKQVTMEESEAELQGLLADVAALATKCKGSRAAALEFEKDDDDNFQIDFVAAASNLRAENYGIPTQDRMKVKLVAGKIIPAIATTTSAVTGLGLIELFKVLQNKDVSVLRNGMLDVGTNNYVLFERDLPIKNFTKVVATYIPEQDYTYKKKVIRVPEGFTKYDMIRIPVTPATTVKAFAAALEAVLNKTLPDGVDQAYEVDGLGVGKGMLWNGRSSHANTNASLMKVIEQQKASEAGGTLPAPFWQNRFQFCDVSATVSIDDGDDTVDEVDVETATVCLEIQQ

[3] = target: AMP-activated protein kinase, AMPK (Homo sapiens) (UniProt P54646+O43741+P54619+Q9UGJ0+Q9Y478+Q13131+Q9UGI9); assay: AMP-dependent Kinase enzyme assay. An in vitro enzyme assay that detects ADP turnover that is directly proportional to AMPK activity. This uses naive AMPK that is activated during the assay with MK-8722; assay type: functional; details: 30 µM
[4] = target: Sialic acid-binding Ig-like lectin 9 (Homo sapiens) (UniProt Q9Y336); assay: Hs-Siglec9 ALPHAscreen SOP 20170721; details: 10 µM
Chain of Sialic acid-binding Ig-like lectin 9 (Homo sapiens) (Q9Y336 whole entry): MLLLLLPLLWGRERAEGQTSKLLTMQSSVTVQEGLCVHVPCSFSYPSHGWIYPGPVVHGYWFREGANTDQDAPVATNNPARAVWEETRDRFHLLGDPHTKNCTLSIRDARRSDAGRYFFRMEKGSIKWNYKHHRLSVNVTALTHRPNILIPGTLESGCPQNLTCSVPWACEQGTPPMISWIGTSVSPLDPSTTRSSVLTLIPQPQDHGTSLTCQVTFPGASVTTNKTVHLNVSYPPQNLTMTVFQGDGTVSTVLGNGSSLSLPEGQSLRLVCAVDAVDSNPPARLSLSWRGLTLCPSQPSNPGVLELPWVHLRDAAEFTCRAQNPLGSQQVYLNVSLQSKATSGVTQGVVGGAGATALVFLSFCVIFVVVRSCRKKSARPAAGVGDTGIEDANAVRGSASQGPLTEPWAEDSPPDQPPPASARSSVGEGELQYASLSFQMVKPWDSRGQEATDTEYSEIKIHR

Trypanosoma cruzi = assay: Trypanosoma cruzi phosphomannomutase and mannose-1-phosphate guanylyltransferase assay; assay type: functional; details: 10 µM
[5] = target: T2, Arginase-2, mitochondrial (Homo sapiens) (UniProt P78540); assay: in vitro enzyme assay to detect the production of urea directly proportional to the activity of Arginase II; assay type: functional; details: 33.3 µM; also: in the data most compounds retested in dose-response had high values
T2 sequence (whole entry): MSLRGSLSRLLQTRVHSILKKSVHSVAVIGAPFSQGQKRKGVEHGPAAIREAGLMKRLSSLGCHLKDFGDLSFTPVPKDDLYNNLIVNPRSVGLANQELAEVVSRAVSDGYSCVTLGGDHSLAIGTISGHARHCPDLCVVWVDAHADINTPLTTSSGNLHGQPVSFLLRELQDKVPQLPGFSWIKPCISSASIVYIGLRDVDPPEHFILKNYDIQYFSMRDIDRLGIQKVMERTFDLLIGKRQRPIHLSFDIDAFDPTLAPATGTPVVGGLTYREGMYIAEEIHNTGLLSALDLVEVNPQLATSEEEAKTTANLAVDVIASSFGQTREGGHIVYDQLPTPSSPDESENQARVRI

[6] = target: T3, Proteasome subunit beta (Trypanosoma cruzi) (UniProt O96673); assay: Trypanosoma cruzi proteasome chymotrypsin-like activity (TcProtChymo) assay.; also: in the data most compounds retested in dose-response had high values; assay type: functional; details: 9.37 µM
T3 sequence (whole entry): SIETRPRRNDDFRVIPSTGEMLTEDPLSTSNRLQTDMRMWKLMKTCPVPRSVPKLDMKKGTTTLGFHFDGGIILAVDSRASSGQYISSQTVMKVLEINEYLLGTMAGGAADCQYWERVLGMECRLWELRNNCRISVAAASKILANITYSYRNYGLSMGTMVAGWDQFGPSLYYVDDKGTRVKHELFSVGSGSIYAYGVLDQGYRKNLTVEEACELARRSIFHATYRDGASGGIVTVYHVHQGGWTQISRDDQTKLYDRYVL

Homo sapiens = organism: Homo sapiens; assay: To identify inhibition of the IFN signalling (Jak-Stat) pathway via expression of an eGFP reporter gene under the control of an IFN-stimulated response element (ISRE) containing MxA promoter.; assay type: functional; details: 30 µM
[7] = target: T4, Tyrosyl-tRNA synthetase, putative (Trypanosoma cruzi (strain CL Brener)) (UniProt Q4DSP6); assay: Trypanosoma cruzi tyrosyl tRNA synthetase (TcYRS) _High Tyrosine SOP; assay type: functional; details: 30 µM; also: in the data most compounds retested in dose-response had high values
T4 sequence (whole entry): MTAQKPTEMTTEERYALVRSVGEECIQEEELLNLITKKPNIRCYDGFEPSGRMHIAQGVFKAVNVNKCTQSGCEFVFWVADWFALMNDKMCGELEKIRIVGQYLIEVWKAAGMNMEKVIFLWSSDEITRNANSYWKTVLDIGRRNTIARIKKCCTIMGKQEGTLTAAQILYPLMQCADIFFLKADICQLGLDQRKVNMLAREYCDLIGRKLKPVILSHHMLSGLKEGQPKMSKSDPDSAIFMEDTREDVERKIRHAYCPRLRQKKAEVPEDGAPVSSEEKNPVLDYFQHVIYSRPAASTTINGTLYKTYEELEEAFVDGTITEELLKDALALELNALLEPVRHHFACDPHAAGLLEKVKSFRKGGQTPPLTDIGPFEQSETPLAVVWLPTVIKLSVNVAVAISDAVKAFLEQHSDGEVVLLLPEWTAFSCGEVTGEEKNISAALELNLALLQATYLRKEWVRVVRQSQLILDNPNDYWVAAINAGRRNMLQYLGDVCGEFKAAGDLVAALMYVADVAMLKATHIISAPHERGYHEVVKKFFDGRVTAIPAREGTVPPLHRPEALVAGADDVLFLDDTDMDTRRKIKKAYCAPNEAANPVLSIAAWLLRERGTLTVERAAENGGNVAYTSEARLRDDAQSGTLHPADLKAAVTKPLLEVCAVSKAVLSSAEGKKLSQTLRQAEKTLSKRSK

[8] = target: T4, Tyrosyl-tRNA synthetase, putative (Trypanosoma cruzi (strain CL Brener)); assay: Trypanosoma cruzi tyrosyl tRNA synthetase (TcYRS) SOP; assay type: functional; details: 30 µM
[9] = target: Chromo domain-containing protein 1 (Saccharomyces cerevisiae (strain ATCC 204508 / S288c) (Baker's yeast)) (UniProt P32657); assay: ScCHD-1 Enzyme Inhibition Assay; assay type: functional; details: 30 µM; also: in the data most compounds retested in dose-response had high values
Chain of Chromo domain-containing protein 1 (Saccharomyces cerevisiae (strain ATCC 204508 / S288c) (Baker's yeast)) (P32657 whole entry, the tested form may be a part): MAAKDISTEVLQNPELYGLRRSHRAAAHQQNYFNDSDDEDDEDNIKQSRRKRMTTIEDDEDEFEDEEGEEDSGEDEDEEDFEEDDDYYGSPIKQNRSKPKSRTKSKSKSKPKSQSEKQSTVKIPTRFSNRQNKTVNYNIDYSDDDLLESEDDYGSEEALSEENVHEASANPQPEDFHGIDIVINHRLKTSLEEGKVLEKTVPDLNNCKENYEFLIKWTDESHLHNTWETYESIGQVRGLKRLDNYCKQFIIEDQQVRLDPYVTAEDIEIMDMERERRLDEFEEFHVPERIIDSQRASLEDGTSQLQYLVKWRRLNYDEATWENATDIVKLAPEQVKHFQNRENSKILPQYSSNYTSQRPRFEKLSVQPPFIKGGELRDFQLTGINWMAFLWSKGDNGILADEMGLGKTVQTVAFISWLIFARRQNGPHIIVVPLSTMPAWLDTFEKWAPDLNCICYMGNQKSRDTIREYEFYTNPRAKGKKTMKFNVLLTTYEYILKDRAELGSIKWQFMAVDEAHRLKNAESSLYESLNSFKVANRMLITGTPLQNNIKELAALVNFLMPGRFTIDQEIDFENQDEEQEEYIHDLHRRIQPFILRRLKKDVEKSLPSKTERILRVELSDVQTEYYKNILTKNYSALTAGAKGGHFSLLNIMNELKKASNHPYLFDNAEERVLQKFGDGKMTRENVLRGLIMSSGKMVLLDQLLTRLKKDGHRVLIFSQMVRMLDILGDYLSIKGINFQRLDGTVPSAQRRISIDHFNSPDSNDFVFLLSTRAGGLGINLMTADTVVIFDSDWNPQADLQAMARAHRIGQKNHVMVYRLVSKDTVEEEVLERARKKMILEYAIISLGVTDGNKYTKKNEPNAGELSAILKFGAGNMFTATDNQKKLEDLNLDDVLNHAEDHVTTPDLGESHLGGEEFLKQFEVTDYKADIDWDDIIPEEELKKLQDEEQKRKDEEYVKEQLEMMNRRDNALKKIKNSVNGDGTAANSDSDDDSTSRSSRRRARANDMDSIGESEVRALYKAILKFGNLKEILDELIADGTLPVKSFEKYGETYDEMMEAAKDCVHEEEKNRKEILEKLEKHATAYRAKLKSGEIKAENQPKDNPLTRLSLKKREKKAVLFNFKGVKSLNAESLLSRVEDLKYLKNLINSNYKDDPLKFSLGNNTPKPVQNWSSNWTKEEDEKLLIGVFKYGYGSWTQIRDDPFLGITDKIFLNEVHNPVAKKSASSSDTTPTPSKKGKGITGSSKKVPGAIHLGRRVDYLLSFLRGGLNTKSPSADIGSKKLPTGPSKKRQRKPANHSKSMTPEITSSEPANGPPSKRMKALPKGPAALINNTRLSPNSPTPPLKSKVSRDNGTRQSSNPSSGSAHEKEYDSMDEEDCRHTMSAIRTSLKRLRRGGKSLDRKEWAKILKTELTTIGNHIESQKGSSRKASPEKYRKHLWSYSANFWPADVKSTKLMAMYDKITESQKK

| SMILES | Percent Effect [1] [%] | Percent Effect [2] [%] | Percent Effect [3] [%] | Percent Effect [4] [%] | Percent Effect (Trypanosoma cruzi) [%] | Percent Effect [5] [%] | Percent Effect [6] [%] | Percent Effect (Homo sapiens) [%] | Percent Effect [7] [%] | Percent Effect [8] [%] | Percent Effect [9] [%] |
| --- | --- | --- | --- | --- | --- | --- | --- | --- | --- | --- | --- |
| Cc1nnc(NC(=O)CN(C)CC2CCCN2c2cccnn2)s1 (configuration not stated) | -6.6 | -2.7 | -10.9 | 17.7 | -1.56 | -1.67 | 17.3 | 17.7 | 5.94 | 1.22 | 0.656 |
| CCCNC(=O)CCNC(=O)Cc1nc(-c2ccco2)oc1C | -3.29 | 2.67 | -1.47 | 12.8 | -5.16 | 4.69 | 13.2 | 8.33 | 3.83 | 8.64 | -3.56 |
| Cc1nc(CCNC(=O)N2CCC(Cc3cnn(C)c3)C2)cs1 (configuration not stated) | -5.52 | 2.63 | 9.75 | 4.12 | -0.682 | 116 | 19.9 | -10.1 | 2.13 | 5.2 | -2.02 |
| CCC(C)(NCC(=O)Nc1nc(C)cs1)c1nc(C)cs1 (configuration not stated) | 0.0522 | 10.8 | -10.8 | -1.43 | -3.62 | -2.73 | 7.47 | 21 | 7.53 | 13.6 | -3.58 |
| Cc1occc1C(=O)N1CCCC2(CCN(CCN3CCCC3)C2=O)C1 (configuration not stated) | -3.31 | -2.6 | -1.22 | 14.5 | 6.79 | -12.4 | 7.82 | -2.84 | -11.8 | -11.1 | -0.372 |
| CN(C)S(=O)(=O)N1CCC2(CCCN(Cc3ccc(F)cc3)C2=O)C1 (configuration not stated) | -4.94 | 8.22 | -3.06 | 5.14 | 5.16 | 2.4 | 5.22 | 4 | 5.21 | -1.24 | -6.71 |
| CC(C)Nc1nc2c(cc1C(=O)N(C)C)CCNCC2 | -4.01 | 16 | 4.22 | 9.77 | -0.772 | -24.6 | 5.47 | -7.58 | 0 | -7.5 | -4.61 |
| CC(C)c1nc(C2CCCN(C(=O)CCn3ccnc3)C2)no1 (configuration not stated) | -0.0893 | 24.3 | -7.28 | -4.78 | 1.42 | -17.6 | 16.4 | 19.3 | 6.4 | 18.5 | -10.5 |
| O=C(c1cnco1)N1CCCC(Cc2cccc3ncccc23)C1 (configuration not stated) | -1.91 | -4.05 | 15.2 | -0.964 | 7.51 | 0.696 | 8.42 | 17.8 | 1.07 | 9.09 | -18.8 |
| Cc1nc(C2CCN(C(=O)c3cccnc3)CC2)c2sccn12 | -1.59 | 1.35 | 6.93 | 4.07 | 3.36 | 3.48 | 7.8 | -15.3 | 2.15 | 6.49 | -6.97 |
| Cc1cnn(C2CCCN(C(=O)C3=NN(C)C(=O)CC3)C2)c1 (configuration not stated) | -6.81 | 21.6 | -15.8 | 11.8 | 8.4 | 3.21 | 15.7 | 2.98 | 8.37 | 13.6 | -12.6 |
| Cc1cccc(COC[C@]23COC[C@H]2CN(C(=O)c2ccsc2)C3)n1 | -1.49 | 5.41 | 1.58 | 0.368 | 1.95 | 27.9 | 10.9 | -2.76 | 8.91 | 13.4 | -5.97 |
| COc1cc(NC(=O)c2cc(C)sc2C)c(C(=O)N(C)C)cc1OC | 0.25 | 7.79 | -2.17 | 6.61 | 4.42 | -37.2 | 19.1 | -8.35 | 4.3 | 13.6 | -1.78 |
| O=C(C1CCCc2[nH]ncc21)N1CCCC1 (configuration not stated) | -2.14 | -2.7 | 2.45 | -7.51 | -0.0978 | -1.24 | 5.92 | -17.4 | -2.15 | -6.17 | -2.26 |
| CNc1nc2c(s1)C(c1c(F)cccc1Cl)CC(=O)N2 (configuration not stated) | -1.81 | 13.2 | -308 | 1.93 | 4.58 | -4.73 | 6.81 | -0.412 | 2.13 | 2.6 | 22.5 |
| Cn1c(Cn2ccnc2)nnc1C1CCCN(C2CCCCC2)C1 (configuration not stated) | -3.14 | 8.11 | 5.59 | 1.26 | 1.93 | 2.38 | 3.1 | -7.16 | 5.82 | 19.5 | -3.83 |
| O=S1(=O)CCN(Cc2cccnc2)[C@H]2CCN(c3ncccn3)CC[C@H]21 | -8.77 | -2.7 | -0.0275 | 20.3 | -3.91 | -0.417 | -2.62 | 16.4 | 3.96 | -1.22 | 0.188 |
| CS(=O)(=O)N1CCC2(CN(C(=O)c3cccnc3)C2)C1 | -2.76 | 5.48 | -1.91 | 3.06 | -2.18 | -2.79 | 14.3 | 23.4 | 4.17 | 6.17 | -1.65 |
| Cc1cnn(CC2CN(Cc3nc(N)c4ccccc4n3)CCO2)c1 (configuration not stated) | -2.67 | 13 | -1.66 | -10 | -5.78 | -1.47 | 19.3 | 10.5 | 4.76 | 11.8 | -20.4 |
| O=C(COCC1CC1)N1CCCC(n2cccn2)C1 (configuration not stated) | -2.32 | 13.9 | 1.73 | -2.9 | -2.36 | 2.8 | 13.4 | -5.32 | -1.04 | -7.59 | -22.9 |
| CCNC(=O)N1CCC2(C1)c1ccccc1S(=O)(=O)N2CCC(C)C (configuration not stated) | -3.49 | 5.33 | 5.91 | -1.77 | 5.99 | -52.5 | 5.3 | -14.8 | 1.04 | 0 | -0.42 |
| Cc1cnn(CCC(=O)N2CCCN(c3ncccc3C#N)CC2)c1 | -7.15 | 19 | -1.68 | 6.67 | -1.74 | -0.215 | 9.61 | -1.81 | 4.17 | 20.2 | -30.4 |
